About 14,000 (4.5%) of roughly 310,000 compounds showed an effect of 50% or more. Effects have a minus sign here. Only a selection was taken, and strong results are over-represented in it overall.
target: human ether-à-go-go-related gene (hERG) potassium channel (human, UniProt Q12809); assay: primary screen, population patch clamp on CHO cells stably expressing hERG; higher = less effect of the substance
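Also: peak tail current of the secondary pulse compared with the same well before compound.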

Sequence of human ether-à-go-go-related gene (hERG) potassium channel (Q12809 whole entry, looked up): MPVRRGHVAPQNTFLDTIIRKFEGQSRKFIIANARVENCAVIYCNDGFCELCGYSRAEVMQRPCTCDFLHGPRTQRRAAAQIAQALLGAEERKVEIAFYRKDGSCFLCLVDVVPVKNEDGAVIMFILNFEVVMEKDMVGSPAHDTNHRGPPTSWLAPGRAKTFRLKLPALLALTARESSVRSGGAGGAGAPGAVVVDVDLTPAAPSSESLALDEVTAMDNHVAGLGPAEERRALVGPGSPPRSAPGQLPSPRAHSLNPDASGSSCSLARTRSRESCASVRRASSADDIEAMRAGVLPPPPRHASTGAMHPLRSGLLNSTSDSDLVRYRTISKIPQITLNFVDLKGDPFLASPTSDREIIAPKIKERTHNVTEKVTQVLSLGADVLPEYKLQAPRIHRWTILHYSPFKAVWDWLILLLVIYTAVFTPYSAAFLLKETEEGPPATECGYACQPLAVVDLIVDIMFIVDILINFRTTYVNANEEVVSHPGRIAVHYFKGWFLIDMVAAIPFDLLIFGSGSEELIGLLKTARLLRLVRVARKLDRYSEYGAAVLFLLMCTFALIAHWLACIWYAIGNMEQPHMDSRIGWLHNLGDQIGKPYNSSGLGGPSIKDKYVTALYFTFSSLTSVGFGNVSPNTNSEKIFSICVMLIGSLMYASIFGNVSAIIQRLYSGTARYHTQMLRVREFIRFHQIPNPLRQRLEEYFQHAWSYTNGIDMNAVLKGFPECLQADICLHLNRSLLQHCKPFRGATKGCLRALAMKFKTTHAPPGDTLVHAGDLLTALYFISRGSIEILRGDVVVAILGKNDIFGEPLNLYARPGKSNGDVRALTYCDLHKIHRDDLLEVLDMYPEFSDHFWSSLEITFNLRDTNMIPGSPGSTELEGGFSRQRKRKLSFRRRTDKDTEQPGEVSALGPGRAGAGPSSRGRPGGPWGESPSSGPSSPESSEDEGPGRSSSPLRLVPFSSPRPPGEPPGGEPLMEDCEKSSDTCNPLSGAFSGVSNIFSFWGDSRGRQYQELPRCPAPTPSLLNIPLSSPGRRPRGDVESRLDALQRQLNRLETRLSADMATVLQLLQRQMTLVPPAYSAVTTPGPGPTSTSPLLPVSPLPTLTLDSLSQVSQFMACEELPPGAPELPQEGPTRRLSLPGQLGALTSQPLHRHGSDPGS

Structure (SMILES) | hERG current change (%, negative = inhibition) at 10uM
Cc1cc(=O)n2nc(N3CCCC(C(=O)N4CCOCC4)C3)sc2n1 (stereo not drawn) | 3.1%
Cc1cc2c(cc1S(=O)(=O)CCC(=O)NC1CCC(C)CC1)OCC(=O)N2 (stereo not drawn) | -14.7%
O=C(CSc1nnc(-c2cccnc2)n1Cc1ccco1)NCc1ccc2c(c1)OCO2 | -33.2%
Cn1c(=O)c2c(ncn2CC(COCc2ccccc2Cl)OCc2ccccc2Cl)n(C)c1=O (stereo not drawn) | -33.6%
O=C(/C=C/c1ccc2c(c1)OCO2)c1cccnc1 | -27.8%
COc1ccc(-c2nnn(CC(=O)c3ccc4c(c3)OCCO4)n2)cc1OC | 9.3%
CC1(C)CC(CC(=O)Nc2ccc([N+](=O)[O-])cc2)C(=O)O1 (stereo not drawn) | -22.5%
CCOC(=O)C1(CCCc2ccccc2)CCN(S(C)(=O)=O)CC1 | -8.15%
Cc1cc(Cl)cc(C)c1OCCCCCn1ccnc1 | -28.1%
Cc1ccc(S(=O)(=O)N/N=C/c2ccc(OS(=O)(=O)c3ccc(C)c([N+](=O)[O-])c3)cc2)cc1 | 7.76%
CCn1c(C)[n+](CCOC(C)=O)c2cc(Cl)c(Cl)cc21.[I-] | -8.87%
COC(=O)c1ccc(NC(=O)CCc2nnc3ccc(NCc4ccco4)nn23)cc1 | 18.4%
CCc1ccc(NS(=O)(=O)c2c(C)noc2C)cc1 | -10.3%
COc1cccc(-c2nnc(SCc3ccc(C#N)cc3)n2Cc2ccco2)c1 | -70.3%
COc1ccc(C(CC(=O)NCCN2CCOCC2)NS(=O)(=O)c2ccc(C)cc2)cc1 (stereo not drawn) | 5.28%
CCCCCCNS(=O)(=O)c1ccc(NC(=O)C2CCCO2)cc1 (stereo not drawn) | -21.8%
COC(=O)c1sccc1S(=O)(=O)N1CCCC(N(C)CCc2ccccn2)C1 (stereo not drawn) | -22.7%
CCOC(=O)C(CC)Sc1nc2c(c(=O)[nH]c(=O)n2C)n1C/C=C(/C)Cl (stereo not drawn) | -82%
OCCC1CN(Cc2nc3ccccc3s2)CCN1CCc1ccccc1 (stereo not drawn) | -77.7%
Cc1ccc(N(CC(=O)N2CCCCCC2)S(=O)(=O)c2ccccc2)cc1 | -25.3%
O=C(c1cc(-c2ccccc2)nc2ccccc12)N1CCN(c2ccccn2)CC1 | -27.6%
CCc1noc(C)c1C(=O)N(CCCOC)c1c(N)n(Cc2ccccc2)c(=O)[nH]c1=O | 27.3%
O=C(N/N=C/c1cccc([N+](=O)[O-])c1)C1CC(=O)N(c2ccc(Br)cc2)C1 (stereo not drawn) | -46.6%

Structure (SMILES) | hERG current change (%, negative = inhibition) at 10uM
Cc1ccc(S(=O)(=O)N2CCN(c3ncccn3)CC2)cc1C | 13.9%
Cc1ccc(C(c2nnnn2Cc2cccs2)N2CCN(C(=O)c3ccco3)CC2)cc1 (stereo not drawn) | -62.5%
CCN1CCCC1CNC(=O)c1cc2c(=O)n(C)c3ccccc3c2n1C (stereo not drawn) | -18.5%
CN(CC1CCCN(CCc2ccc(F)cc2)C1)C(=O)CCC(N)=O (stereo not drawn) | -23.9%
O=C(CSCc1ccccc1)Nc1ccc2c(c1)OCO2 | 7.4%
COC(=O)/C=c1\sc2ncnn2c1=O | 3.63%
Cc1cc(OCC(O)CNC(C)(C)C)ccc1Cl.Cl (stereo not drawn) | -4.91%
COc1cc(C(=O)N(CCc2ccccc2)C2CC3CCC(C2)N3C)cc(OC)c1OC.Cl.O (stereo not drawn) | -38.3%
O=C(NCCc1ccccc1)C1CCC(=O)N(Cc2cccc(C(F)(F)F)c2)C1 (stereo not drawn) | -14.2%
C=CCNC(=O)c1cc(-c2ccccc2O)on1 | 8.16%
O=C(Nc1ccc(CN2CCCCC2)cc1)c1cccc(Br)c1 | -86.7%
CCOc1cccc(/C=N/Nc2ccc(S(=O)(=O)N(CC)CC)cn2)c1O | 6.79%
Cc1ccc(C)c(S(=O)(=O)NC(C)C(=O)Nc2ccc(-c3nc4ccccc4s3)cc2)c1 (stereo not drawn) | 2.9%
Cc1onc(-c2c(F)cccc2Cl)c1C(=O)NCc1cccs1 | -21.2%
COc1cccc(-c2sc3ccc(OC)cc3c2C#CCCO)c1 | -7.87%
CCOc1ccc(C(=O)Nc2c(C(N)=O)oc3ccccc23)cc1 | 11.9%
O=C(CN1CCN(C(=O)c2ccccc2)CC1)Nc1ccc(Cl)cc1F | -71%
Cc1ccc(CSCCNC(=O)c2ccccc2)cc1 | -13.6%
OC(CN1CCCCC1)Cn1c2ccccc2c2cc(Br)ccc21 (stereo not drawn) | -33.1%
N#Cc1nccnc1N1CCN(C(=O)Nc2ccccc2)CC1 | 5.22%
COc1ccc(NCc2nnc(SCCN3CCCCC3)n2-c2ccc(C)cc2)cc1 | -66.7%
COc1cc(NC(=O)CN2CCN(C(=O)C3CCCO3)CC2)c(OC)cc1Cl (stereo not drawn) | -12.5%
Cl.N=c1n(CCN2CCCC2)c2ccccc2n1CC(O)c1ccc(Cl)c(Cl)c1 (stereo not drawn) | -91.4%

Structure (SMILES) | hERG current change (%, negative = inhibition) at 10uM
O=c1[nH]c2ccccc2nc1/C=C(\O)c1cccs1 | 19.5%
O=C(NCCN1CCOCC1)c1ccc2c(c1)N(Cc1ccccc1F)C(=O)c1ccccc1S2 | -27%
CCCn1c(SCC(=O)Nc2cccc(C(=O)OCC)c2)nnc1-c1ccoc1C | -2.61%
COc1ccccc1C(=O)NCC(=O)NC(C)CCc1ccccc1 (stereo not drawn) | 1.99%
CN(C[C@H](Cc1ccccc1)N(C[C@H](Cc1ccccc1)N(CC1(c2ccccc2)CC1)N=O)N=O)N=O.[Na+] | 12.8%
Cc1ccc(C)c(Cn2nnc3c(=O)[nH]c(C4CCCN(C(=O)C5CCC5)C4)nc32)c1 (stereo not drawn) | -32.4%
O=C(CN1CCCC1)Nc1ccc(OCc2ccccc2)cc1 | -54.1%
Cc1ccc(S[C@@H](CCN2CC[C@H](NC(=O)OCc3ccccc3)CCC2=O)c2ccccc2)cc1 | -26.1%
Cc1c(CC(=O)NCC(=O)NCC(=O)O)c(=O)oc2cc3c(cc12)CCC(C)(C)O3 | 12.5%
CCCS(=O)(=O)N1CCC(C(=O)N2CCC(Cc3ccccc3)CC2)CC1 | -63%
COc1ccc(N(CC(=O)NCCSCc2ccco2)S(=O)(=O)c2ccccc2)cc1 | -9.08%
COc1ccc(/C=C/C(=O)C2CC2)cc1Cn1nc(C)c([N+](=O)[O-])c1C | -14.6%
COc1cc(C=Nc2c(C)cc(C)cc2C)ccc1OC(C)=O | 10.6%
CCOC(=O)C1CCCN(CCC(=O)Nc2cc(C)cc(C)c2)C1 (stereo not drawn) | -58.4%
COc1ccc(Cn2c(=O)[nH]c3cc(C(=O)N4CCN(c5ccccc5)CC4)ccc3c2=O)cc1 | 9.23%
Cc1cccc(C(=O)OCC(=O)NC(=O)Cc2ccccc2)c1O | 13.8%
Cc1nnc2ccc(N3CCCC3)nn12 | 6.22%
Cc1sc2nc(C(C)C)nc(SCC(=O)N3CCN(C(=O)c4ccco4)CC3)c2c1C | -72.3%
Cc1ccc2[nH]cc(CCNS(=O)(=O)c3ccc(F)cc3)c2c1 | -4.39%
Cc1c(C(=O)NCC2CCCO2)oc2ccc3c(c12)C(=O)CC(C)(C)O3 (stereo not drawn) | 2.71%
COc1ccc(Nc2cc(C)c3ccccc3n2)cc1 | 4.57%
Cl.O=C(CNCCO)N1CCc2ccccc21 | -5.27%
CCOC(=O)N1CCN(Cc2nc(N)nc(Nc3ccc(OC)cc3)n2)CC1 | -62.4%
